Screens (PubChem)
In the library only some 3.5% were active in any assay of this set; here they are far more common.
GPR151 ag – activates the human receptor GPR151. PathHunter beta-arrestin GPR151 cells, luminescence. activation, % at 11.2 µM. actives 1% (n = 650,000). AID 1508602. Q8TDV0; in the data active = activation above about 4.9%
Target sequence (Q8TDV0 whole entry, looked up): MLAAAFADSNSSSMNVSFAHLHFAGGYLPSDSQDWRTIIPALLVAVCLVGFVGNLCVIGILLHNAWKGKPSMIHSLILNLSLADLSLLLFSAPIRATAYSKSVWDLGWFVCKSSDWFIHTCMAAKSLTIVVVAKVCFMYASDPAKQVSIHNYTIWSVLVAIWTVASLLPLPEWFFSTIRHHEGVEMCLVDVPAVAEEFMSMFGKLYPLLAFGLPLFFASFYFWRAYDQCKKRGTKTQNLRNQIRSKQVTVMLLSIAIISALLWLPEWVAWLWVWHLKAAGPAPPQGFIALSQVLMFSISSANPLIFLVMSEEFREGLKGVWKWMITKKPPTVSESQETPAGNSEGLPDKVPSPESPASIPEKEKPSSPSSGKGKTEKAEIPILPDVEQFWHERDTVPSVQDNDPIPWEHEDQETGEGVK
MITF primary – inhibitors of human MITF | O75030 | AlphaScreen MITF homodimerization, bead proximity signal | AID 1259374 | actives 0.91% (n = 650,000) | inhibition, % at 2.6 µM; in the data active = inhibition above about 50%
TEAD-YAP inh – TEAD-YAP interaction inhibition. HEK-TIYL cells, TEAD-Gal4/YAP UAS-luciferase luminescence. inhibition, % at 9.12 µM. actives 1.4% (n = 640,000). AID 1259422; in the data active = inhibition above about 32%
FBW7 act – human FBW7 E3 ligase activation, primary screen | AlphaScreen FBW7–phospho-cyclin E peptide binding, activator screen | normalized activity (activation), % at 26.1 µM | actives 0.13% (n = 650,000); in the data active = normalized activity above about 1.9%;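 also: purified mutant Fbw7 with reduced substrate affinity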
MITF confirm – confirmation of human MITF inhibitors; shares compounds with MITF primary; AlphaScreen MITF homodimerization, biotin/His-MITF beads; AID 1259372; actives 16% (n = 4,700); inhibition, % at 2.6 µM;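 active = inhibition above a cutoff derived from the DMSO control wells, cut at about 28% in these data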;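 also: inhibitors lower the bead chemiluminescence by keeping MITF from dimerizing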
AS interf DR – counter-screen: compounds optically interfering with AlphaScreen | shares compounds with MITF primary | AlphaScreen optical interference counterscreen, cell-free | IC50, µM | actives 6% (n = 480); call rule not given here
AS interf ctr – AlphaScreen optical interference, counter-screen; shares compounds with MITF primary; LysRS AlphaScreen counterscreen, signal interference, triplicate; inhibition, % at 2.6 µM; actives 7.6% (n = 4,700); AID 1259376;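 active = inhibition above a cutoff derived from the DMSO control wells, cut at about 30% in these data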
Numbers stand for hits; - = inactive; . = not tested or not shown.

SMILES	GPR151 ag	MITF primary	TEAD-YAP inh	FBW7 act	MITF confirm	AS interf ctr	others
CC(C)[C@@H](CO)Nc1ccc2ncc(-c3cccc(F)c3)n2n1	-	-	-	-	.	.
O=C(C1CCN(Cc2ccc(F)cc2)CC1)N1CCN(Cc2ccccc2)CC1	-	62	-	-	-	-
COc1ccc(N2C(=O)CN(C(=O)c3cnccn3)CC23CCCC3)cc1	-	-	-	-	.	.
O=C(CSc1nc2ccccc2o1)Nc1cc(C(F)(F)F)cc(C(F)(F)F)c1	-	-	-	-	.	.
CN(CCc1ccccn1)S(=O)(=O)c1ccc(F)cc1	-	75	-	-	-	-
O=Cc1cccn1-c1ccc(C(=O)O)cc1	-	67	-	-	64	-	AS interf DR=-
Cc1ccc(NC(=O)C2(N3C(=O)CC3c3ccco3)CCCCC2)cc1 (stereo unspecified)	-	68	-	-	-	-
Cc1cccc(C2CC(=O)Nc3cc4c(cc32)OCO4)c1 (stereo unspecified)	-	-	-	-	.	.
CCc1ccc(CN2CCN(S(=O)(=O)CC)CC2)cc1	-	51	-	-	-	-
c1ccc(CNc2nc(Nc3ccc(-n4ccnc4)cc3)nc3c2ncn3-c2ccsc2)cc1	-	-	-	-	.	.
COc1ccc(-c2[nH]nc3c2C(c2cccc(Cl)c2Cl)C(C#N)=C(N)O3)cc1OC (stereo unspecified)	-	-	-	-	.	.
O=S(=O)(c1ccccc1)N1CCN(CC(O)COCc2ccco2)CC1 (stereo unspecified)	-	94	-	-	-	-
Cc1ccc2c3c(ccc2n1)NC1=C(C(=O)CCC1)C3c1ccccc1C (stereo unspecified)	-	-	-	-	.	.
O=C(Nc1nccs1)c1cc(Br)c(Br)s1	-	-	-	-	.	.
COC(=O)COc1ccc(NS(=O)(=O)c2ccc(NC(C)=O)cc2)cc1	-	-	-	-	.	.
Cc1ccc(S(=O)(=O)c2nc(NCC3CCCO3)sc2Cl)cc1 (stereo unspecified)	-	-	-	-	.	.
COc1ccc(CN2CCN(C(=O)c3c(OC)cccc3OC)CC2)c(OC)c1	-	-	-	-	.	.
CCn1nnc2c(N3CCN(CC(=O)Nc4ccc(OC)cc4)CC3)ncnc21	-	-	-	-	.	.
COc1cc(Br)c(S(N)(=O)=O)cc1OC	-	-	-	-	.	.
NC(=O)COC(=O)/C(=C/c1ccco1)n1nnnc1-c1ccccc1	-	-	-	-	.	.
CC(NCC(O)CO)c1ccc(-n2ccnc2)cc1 (stereo unspecified)	-	81	-	-	-	-
COc1cc(CN2CCN(Cc3ccccc3Br)CC2)cc(OC)c1O	-	68	-	-	-	-
O=C(Nc1cc(-c2cccs2)nn1CCO)C1CCC1	-	-	-	-	.	.
O=C1N=C(N2CCCCC2)S/C1=C\c1ccc(Br)cc1	-	-	-	-	.	.
Brc1ccc(CN2CCN(Cc3ccccc3)CC2)o1	-	55	-	-	-	-
SMILES	GPR151 ag	MITF primary	TEAD-YAP inh	FBW7 act	MITF confirm	AS interf ctr	others
CCN1CCN(CCOCCOc2ccc3ccccc3c2Cl)CC1	-	51	-	-	-	-
Cc1cc(C)cc(Cn2c(NCCCN3CCOCC3)cc(=O)n(C)c2=O)c1	-	69.8	-	-	-	-
Nc1ccc(C(=O)OCCCc2nc3cc4ccccc4cc3[nH]2)cc1	-	-	-	-	.	.
Cc1cccc(NC(=O)CN(c2ccc(I)cc2)S(C)(=O)=O)c1	-	71	-	-	-	-
CCC(C)c1ccccc1OCC(O)CN1CCCCC1 (stereo unspecified)	-	-	-	-	.	.
Cc1cccc(CN2CCN(C3CCCCCC3)CC2)c1	-	-	-	-	.	.
N#Cc1ccccc1NC(=O)CSc1nnc(-c2ccccc2)o1	-	-	-	-	.	.
COc1cc(C)ccc1OCCOCCN1CCCC(C)C1 (stereo unspecified)	-	63.2	-	-	-	-
CCN1C=C\C(=C/C=C(/C=C/c2cc[n+](CC)cc2)c2cc[n+](CC)c3ccccc23)c2ccccc21	-	-	-	-	.	.
COc1ccccc1C(=O)N1CCN(c2ccccc2OC)CC1	-	-	-	-	.	.
CC(O)(CNCCN1CCOCC1)COc1ccc(Cl)cc1 (stereo unspecified)	-	54.5	-	-	73.0	-	AS interf DR=-
Cn1cccc1CN1CCN(Cc2ccc(F)cc2)CC1	-	65	-	-	-	-
CCCN(CCC)S(=O)(=O)c1ccc(C(=O)Nc2sc3c(c2C(N)=O)CCN(CC)C3)cc1	-	70.7	-	-	-	-
O=C(/C=C/c1ccco1)NCC(=O)N/N=C/c1ccc(C(=O)O)cc1	-	51.2	-	-	45.1	-	AS interf DR=-
CCOC(=O)CCCCC(=O)c1c(C)n(C(=O)c2ccco2)c(=O)n1C(=O)c1ccco1	-	99	-	-	102	80
C(=N\Nc1nncc2ccccc12)/c1ccccn1	-	82	78	-	-	-
O=C(CCc1nnc(Cc2c[nH]c3ccccc23)o1)N1CCCCC1CCc1ccccn1 (stereo unspecified)	-	-	-	-	.	.
Cc1ccc(S(=O)(=O)N(CC(=O)NCC2CCCO2)c2ccccc2Cl)cc1 (stereo unspecified)	-	-	-	-	.	.
O=C1N[C@H](Cc2ccc(O)cc2)C(=O)N2CCN(C(=O)NCc3ccccc3)C[C@H]12	-	74.7	-	-	72.0	-	AS interf DR=-
Cc1ncc(CN2CCC(C(=O)Nc3ccc(-n4cccn4)cc3)CC2)s1	-	-	-	-	.	.
Cc1ccc(S(=O)(=O)C(CNC(=O)c2ccco2)c2cccs2)cc1 (stereo unspecified)	-	95	-	-	83	-	AS interf DR=-
COc1cc(Nc2nc(-c3ccc(C(N)=O)cc3)nc3c2ncn3-c2ccccc2)cc(OC)c1OC	-	-	-	-	.	.
Cc1cc(Br)ccc1OCC(=O)N1CCN(c2ccccc2)CC1	-	-	-	-	.	.
COc1ccc(C(=O)CSc2nnc(-c3ccc4c(c3)OCO4)o2)cc1OC	-	86	-	-	-	-
CCOc1ccc(CN(CCc2ccc3c(c2)OCO3)Cc2cccnc2)cc1	-	60	-	-	-	-
SMILES	GPR151 ag	MITF primary	TEAD-YAP inh	FBW7 act	MITF confirm	AS interf ctr	others
O=C(O)c1cc(-c2ccco2)nc2ccccc12	-	55	-	-	57	-	AS interf DR=-
COC(=O)c1c(NC(=S)Nc2ccc([N+](=O)[O-])cc2OC)sc(C)c1C	-	-	-	-	.	.
COc1cc(C2=NOC(C(=O)N3CCCC3)C2)cc(OC)c1OC (stereo unspecified)	-	-	-	-	.	.
CCN1CCN(CCOc2cccc(C(C)=O)c2)CC1	-	66	-	-	-	-
CC(C)(C)c1cc(Cl)ccc1OCCn1ccnc1	-	74	-	-	-	-
COC(=O)c1c(OCc2cccnc2)cc(=O)n2c1CCN(C(=O)C1CCCCC1)CC2	-	69	-	-	-	-
